Assay results as given in PubChem BioAssay AID1159580 (chemical genetic matrix, 2015).
Values joined by “and” are separate entries in the source; they are usually repeats but may differ in a detail not shown here. Identical values can stand only once. Among all 5,500 compounds or so, about 2,000 (36%) were called active. Roughly 18% stayed inconclusive and do not appear here. Rule as the data show it: active = normalized growth mostly below about 0.91 (no sharp cut-off); inconclusive = no clear call, values can overlap the other calls; inactive = mostly above about 0.92. Some of the results follow.

Assay: chemical genetic growth profiling, strain panel (AID 1159580);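 also: tested at 20 µM; growth read once vehicle control cultures reached saturation at 30 °C; 1 = growth at the plate median or of vehicle wells; lower values mean less growth of the strain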
Conditions: S. cerevisiae deletion strains, growth OD

Measured: normalized growth

CO[C@@]1(NC(=O)C(C(=O)O)c2ccc(O)cc2)C(=O)N2C(C(=O)O)=C(CSc3nnnn3C)CO[C@@H]21 (stereo partly specified)
inactive: locus YAL013W, strain DEP1, hits give low values 1.01 | locus YAL021C, strain ccr4, hits give low values 0.993 | locus YAL026C, strain drs2, hits give low values 1 | locus YAL030W, strain snc1, hits give low values 0.982 | locus YBL061C, strain skt5, hits give low values 0.979 | locus YBR021W, strain FUR4, hits give low values 0.998 | locus YBR023C, strain chs3, hits give low values 0.994 | locus YBR171W, strain sec66, hits give low values 0.984 | locus YBR229C, strain ROT2, hits give low values 1 | locus YBR231C, strain swc5, hits give low values 0.956 | locus YBR279W, strain paf1, hits give low values 0.995 | locus YCL011C, strain gbp2, hits give low values 0.955 | locus YCL016C, strain dcc1, hits give low values 0.955 | locus YCL029C, strain bik1, hits give low values 1.03 | locus YCL061C, strain MRC1, hits give low values 1 | locus YCL069W, strain vba3, hits give low values 0.991 | locus YCR088W, strain abp1, hits give low values 0.984 | locus YDL005C, strain med2, hits give low values 0.991 | locus YDL035C, strain GPR1, hits give low values 0.999 | locus YDL040C, strain nat1, hits give low values 0.989 | locus YDL074C, strain BRE1, hits give low values 1.03 | locus YDL101C, strain DUN1, hits give low values 1.01 | locus YDL134C, strain PPH21, hits give low values 1 | locus YDL185W, strain tfp1, hits give low values 1.03 | locus YDL192W, strain arf1, hits give low values 1.02 | locus YDR001C, strain nth1, hits give low values 0.977 | locus YDR069C, strain doa4, hits give low values 1.01 | locus YDR101C, strain arx1, hits give low values 1.01 | locus YDR137W, strain rgp1, hits give low values 0.98 | locus YDR150W, strain NUM1, hits give low values 1.02 | locus YDR159W, strain sac3, hits give low values 1.01 | locus YDR162C, strain NBP2, hits give low values 1 | locus YDR195W, strain ref2 1 | locus YDR297W, strain sur2, hits give low values 0.971 | locus YDR318W, strain mcm21, hits give low values 1.02 | locus YDR334W, strain swr1, hits give low values 0.942 | locus YDR335W, strain msn5, hits give low values 0.981 | locus YDR388W, hits give low values 1.02 | locus YDR392W, strain spt3, hits give low values 0.909 | locus YDR502C, strain sam2, hits give low values 1.01 | locus YEL003W, strain gim4, hits give low values 0.99 | locus YEL037C, strain rad23, hits give low values 0.988 | locus YEL061C, strain CIN8 (second series), hits give low values 0.982 | locus YEL061C, strain CIN8, hits give low values 1.01 | locus YER015W, strain faa2, hits give low values 0.982 | locus YER016W, strain bim1, hits give low values 1 | locus YER110C, hits give low values 1.02 | locus YER111C, strain swi4, hits give low values 0.983 | locus YER155C, strain BEM2 (second series), hits give low values 0.993 | locus YER155C, strain BEM2, hits give low values 1.01 | locus YER167W, strain BCK2, hits give low values 1 | locus YFR010W, strain ubp6, hits give low values 0.996 | locus YGL078C, strain dbp3, hits give low values 0.998 | locus YGL086W, strain mad1, hits give low values 1.01 | locus YGL167C, strain pmr1, hits give low values 0.987 | locus YGL173C, strain kem1, hits give low values 0.992 | locus YGL227W, strain vid30, hits give low values 0.99 | locus YGL240W, strain doc1, hits give low values 0.987 | locus YGL248W, strain PDE1, hits give low values 1.01 | locus YGL253W, strain hxk2, hits give low values 0.996 | locus YGR078C, strain PAC10, hits give low values 1.02 | locus YGR135W, strain pre9, hits give low values 1 | locus YGR229C, strain SMI1, hits give low values 1 | locus YGR252W, strain gcn5, hits give low values 0.93 | locus YHR013C, strain ard1, hits give low values 0.962 | locus YHR027C, strain rpn1, hits give low values 0.964 | locus YHR030C, strain SLT2, hits give low values 1.01 and 0.97 | locus YHR079C, strain IRE1 (second series), hits give low values 1.02 | locus YHR079C, strain IRE1, hits give low values 0.99 | locus YHR094C, strain hxt1, hits give low values 1.02 | locus YHR129C, strain ARP1, hits give low values 1 | locus YHR142W, strain chs7, hits give low values 0.974 | locus YHR200W, strain rpn10, hits give low values 1.02 | locus YIL066C, strain RNR3, hits give low values 1.02 | locus YIL073C, strain SPO22, hits give low values 1.04 | locus YIL125W, strain kgd1, hits give low values 1.01 | locus YIR030C, strain dcg1, hits give low values 1.02 | locus YJL092W, strain hpr5, hits give low values 0.983 | locus YJL095W, strain BCK1 (second series), hits give low values 0.982 | locus YJL095W, strain BCK1, hits give low values 1.01 | locus YJL115W, strain asf1, hits give low values 0.96 | locus YJL129C, strain trk1, hits give low values 0.999 | locus YJL134W, strain LCB3, hits give low values 1 | locus YJL154C, strain vps35, hits give low values 0.975 | locus YJL164C, strain tpk1, hits give low values 0.989 | locus YJL166W, strain qcr8, hits give low values 0.951 | locus YJL168C, strain set2, hits give low values 1.02 | locus YJL187C, strain SWE1 (second series), hits give low values 1.02 | locus YJL187C, strain SWE1, hits give low values 0.986 | locus YJR043C, strain POL32, hits give low values 1.01 | locus YJR066W, strain TOR1, hits give low values 0.918
